The values below come from PubChem BioAssay AID588675 (Johns Hopkins Ion Channel Center, 2011).

Among all 310,000 compounds or so, about 1,900 (0.61%) were called active.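 The calls were made as follows: active = plate-corrected calcium response at least 3 library SD above typical, normal starting fluorescence, not activating the receptor alone; inactive = the rest.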 For the sample, actives were picked, then their nearest neighbours and some compounds at random.

The target in this assay is Mas-related G-protein coupled receptor member X1 (Homo sapiens) (UniProt Q96LB2). Description: allosteric enhancers of human MrgX1 signaling – HEK293 cells, Fluo-4 calcium flux, primary screen (AID 588675).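 Also: compound read alongside a low EC10 to EC30 dose of BAM8-22 agonist.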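 As to B-score: peak minus trough fluorescence over baseline measured at the second addition.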 The settings on record: MrgX1-HEK293, Fluo-4 calcium flux, FDSS, at 10 µM; stronger effect = higher value. (Calcium flux is commonly read through the fluorescence of an indicator in the cells.)
Mas-related G-protein coupled receptor member X1 (Homo sapiens), sequence (Q96LB2 whole entry, looked up): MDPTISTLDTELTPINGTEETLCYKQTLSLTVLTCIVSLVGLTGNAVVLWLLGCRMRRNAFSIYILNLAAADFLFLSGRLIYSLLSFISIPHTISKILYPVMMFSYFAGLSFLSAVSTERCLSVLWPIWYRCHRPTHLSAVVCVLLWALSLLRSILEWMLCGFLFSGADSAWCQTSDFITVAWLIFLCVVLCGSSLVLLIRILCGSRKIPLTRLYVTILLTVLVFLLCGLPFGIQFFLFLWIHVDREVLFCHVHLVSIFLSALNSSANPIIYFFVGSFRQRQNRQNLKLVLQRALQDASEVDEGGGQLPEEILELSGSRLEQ
Regarding `COC(=O)Cn1c(O)c(N=NC(=O)OC)c2ccccc21`, the B-score is 7.73 (active).
With `Cc1cc(C(=O)Nc2ccccc2N2CCOCC2)c2ccccc2n1` the entry was “inactive”.
Consider `O=C(c1noc2c1CCCC2)N1CCc2ccccc2C1`, for which the B-score entry was “inactive”.
On to `C/C(=N\NC(=S)Nc1ccc(C)cc1)c1cc2ccccc2o1`, for which the B-score entry was “inactive”.
As for `C=C1c2c(Cl)ccc(O)c2C(O)=C2C(=O)[C@]3(O)C(O)=C(C(N)=O)C(=O)[C@@H](N(C)C)[C@@H]3[C@@H](O)C12` (some centres not stated), the B-score entry is “inactive”.
Regarding `Fc1cccc(Cl)c1COc1ccc(-c2nnco2)cc1`, the B-score is 13.2 (active).
Take `CC(/C=C/c1ccccc1)=N\NC(=O)C1CC1(C)c1ccccc1` (configuration not stated): the B-score entry was “inactive”.
As for `CCn1cc(C(=O)NC2CCCCCC2)c(=O)c2cc(S(=O)(=O)N3CCCCC3)ccc21`, the B-score entry is “inactive”.
With `COc1ccc(N2C(=O)C(Cc3ccccc3)NC2=S)cc1` (configuration not stated), the B-score result is “inactive”.
With `COc1ccc(N(CC(=O)N/N=C/c2cccc3c2OCCO3)S(=O)(=O)c2ccc(NC(C)=O)cc2)cc1` the entry was “inactive”; with `CCOc1ccc(C2=CC(c3ccccc3)n3ncnc3N2)cc1` (configuration not stated), 7.44 (active); with `O=C(COC(=O)c1ccccc1Br)Nc1nnc(-c2ccccc2)o1`, “inactive”.
As for `O=C(NCC(=O)N1CCC2(CC1)NCCc1[nH]cnc12)c1ccc(Br)cc1`, the B-score entry was “inactive”.
With `C/C(=N\NS(=O)(=O)c1cccc([N+](=O)[O-])c1)c1cc2ccccc2o1` the figure was 8.87 (active); with `CCOC(=O)C1=C(C)N=C2c3ccccc3C(=O)C2C1c1ccc(Br)cc1` (configuration not stated), “inactive”.
For the molecule `CCOc1cc(C(=O)Nc2ccc(S(=O)(=O)Nc3cnc4ccccc4n3)cc2)cc(OCC)c1OCC`, the B-score entry was “inactive”.
Take `CC(NC(=O)c1ccc(N2CCNCC2)c([N+](=O)[O-])c1)C12CC3CC(CC(C3)C1)C2` (configuration not stated): the B-score was 6.65 (active).
For `COC(=O)C1=C(C)N(C)C(=S)NC1c1cc(OC)ccc1OC` (configuration not stated), the B-score entry is “inactive”.
On to `Cc1ccc(NC(=O)Nc2ccc3oc(C)nc3c2)cc1`, for which the B-score result is “inactive”.
For the molecule `CC(C)(C)c1ccc(Oc2ccc(N)cc2)cc1`, the B-score entry was “inactive”.
Turning to `CCN(CC(=O)NCc1cccs1)C(=O)c1cccc(S(=O)(=O)Nc2ccccc2OC)c1`, the B-score result was “inactive”.
In the case of `Cc1oc2cc3oc(=O)ccc3cc2c1C`, the B-score entry was “inactive”.
For `CC(C)(C)NC(=O)COC(=O)c1cc(Cl)ccc1[N+](=O)[O-]`, the B-score result is “inactive”.
For `CC(C)CC(=O)NC(=S)NCc1ccccc1`, the B-score entry is “inactive”.
Consider `CCc1cc2c(=O)c(-c3nc4ccccc4n3C)c(CCCC(=O)O)oc2cc1OC(=O)C(C)(C)C`, for which the B-score entry was “inactive”.
Take `COC(=O)c1c(C)cc(O)c(C)c1O`: the B-score result is “inactive”.
With `Cc1ccc(S(=O)(=O)N2[C@@H](c3cccc(Cl)c3)C(C(=O)O)=CC[C@H]2c2ccc(Cl)c(Cl)c2)cc1` the entry was “inactive”; with `COc1ccc(C2CC(=O)n3c(nc4ccccc43)S2)cc1OC` (configuration not stated), “inactive”; with `O=C(COC(=O)c1ccc(NS(=O)(=O)c2cccs2)cc1O)Nc1ccc(F)cc1`, 9.09 (active).
For `COCCNC(=O)c1ccc2nc(Cc3ccc(OC)c(OC)c3)oc2c1`, the B-score entry was “inactive”.
As for `Cc1cc(NC(=O)COC(=O)COc2ccc(Cl)cc2C)c([N+](=O)[O-])cc1C`, the B-score entry was “inactive”.
Turning to `Cc1occc1C(=O)Nc1nnc(-c2ccncc2)s1`, the B-score was 7.38 (active).
Regarding `COc1ccc(-c2cn[nH]c2-c2ccc(OC)cc2)cc1`, the B-score entry was “inactive”.
Turning to `Cc1ccc2c(C)c(C(=O)N(C)CCC3CCCCO3)oc2c1C` (configuration not stated), the B-score was 11.2 (active).
With `CCS(=O)(=O)C1=NSC2=NC(=O)/C(=C\c3ccc(OS(=O)(=O)c4ccccc4)cc3)C(=N)N21`, the B-score was 24.2 (active).
`CCCc1ccc(OCCNC(=O)c2ccco2)cc1`: the B-score result is “inactive”.
As to `CS(=O)(=O)Nc1ccc(C(=O)N2CCCC2)cc1`, the B-score entry is “inactive”.
As for `Cc1ccc(S(=O)(=O)N2CCOCC2)cc1C(=O)Nc1ccccc1N1CCCC1`, the B-score result was “inactive”.
`Cc1ccc(S(=O)(=O)N(C)c2nc3ccccc3n3c(C(C)C)nnc23)cc1`: the B-score is 6.54 (active).
In the case of `Cc1occc1C(=O)Nc1nnc(C2CCCCC2)s1`, the B-score result was “inactive”.
Take `O=[N+]([O-])C(=c1ccc2c(c1)N1C3=C(CCCC3)CC3CCCCC31N=2)[N+](=O)[O-]` (configuration not stated): the B-score entry is “inactive”.
With `O=C(CNC(=O)c1ccc(F)cc1)c1ccccc1` the entry was “inactive”.
Regarding `COC(=O)Cc1[nH]n(-c2nc3ccccc3s2)c(=O)c1C(C)=Nc1ccc(OC)cc1`, the B-score entry is “inactive”.
For the molecule `Nc1ccc(Oc2ccc(Cl)cc2)cc1`, the B-score is 6.95 (active).
On to `CN1/C(=C\C=C2\N=C(c3ccc(F)cc3)OC2=O)C(C)(C)c2ccccc21`, for which the B-score is 19.6 (active).
As for `O=C(OCc1ccc([N+](=O)[O-])cc1)C1CC(=O)N(Cc2ccccc2Cl)C1` (configuration not stated), the entry is “inactive”.
In the case of `Cc1ccc2c(c1)c1ncn(CCC3=CCCCC3)c(=O)c1n2C`, the B-score entry was “inactive”.
Regarding `COc1ccccc1-n1nnnc1S(=O)(=O)Cc1ccc(Cl)cc1`, the B-score entry was “inactive”.
As for `Cc1ccc(NC(=O)C(C)OC(=O)Cc2c[nH]c3ccccc23)cc1S(=O)(=O)N1CCOCC1` (configuration not stated), the entry is “inactive”; as for `O=C(Oc1ccc(Br)cc1C(=S)N1CCOCC1)c1cccc([N+](=O)[O-])c1`, “inactive”; as for `CN1C(C)(C)CC(NC(=O)CCC(=O)NC2CC(C)(C)N(C)C(C)(C)C2)CC1(C)C`, “inactive”.
With `Cc1ccc(C2Nc3cccc4cccc(c34)N2)cc1`, the B-score result is “inactive”.
For the molecule `Cc1ccc(C)c(N2CCN(S(=O)(=O)c3c(C)[nH]c(C)c3C(=O)N3CCCC3)CC2)c1`, the B-score result was “inactive”.
With `CC(C)CNc1ncnc2c1cnn2Cc1ccc(Cl)cc1` the figure was 7.42 (active).
Take `COc1ccc(CCNS(=O)(=O)c2cccc3cccnc23)cc1OC`: the B-score entry is “inactive”.
On to `COc1ccc(Oc2cn[nH]c2-c2ccc(OC)cc2O)cc1`, for which the B-score is 6.54 (active).
Regarding `Cc1cc(/C=C2\SC(=O)N(C)C2=O)c(C)n1-c1cccc(C(=O)O)c1`, the B-score entry is “inactive”.
Regarding `C=CCOc1ccccc1NC(=O)CN1C(=O)CNC1=O`, the B-score result is “inactive”.
With `CNCC(O)c1ccc(O)c(O)c1` (configuration not stated) the entry was “inactive”; with `Cc1ccc(C2=N/C(=C\c3ccc(OS(=O)(=O)c4ccc(C)cc4)cc3)C(=O)O2)cc1`, “inactive”.
On to `O=C(Nc1ncc([N+](=O)[O-])s1)C1COc2ccccc2O1` (configuration not stated), for which the B-score entry was “inactive”.
On to `Cc1ccc2[nH]c(C(=O)O)c(NC(=O)c3ccccc3[N+](=O)[O-])c2c1`, for which the B-score entry was “inactive”.
For the molecule `Cc1nc2ccccc2n1CC(O)c1ccccc1` (configuration not stated), the B-score result is “inactive”.
For the molecule `CCOc1ccc(NC(=O)C(C)N2C(=O)c3ccccc3C2=O)cc1` (configuration not stated), the B-score entry is “inactive”.
In the case of `O=C(/C=C/c1ccc(F)cc1)NC(=S)NNC(=O)c1cccnc1`, the B-score entry was “inactive”.
In the case of `Cc1c(C(=O)N2CCCc3ccccc32)sc2nc(-c3ccccc3)cn12`, the B-score is 10.8 (active).
Turning to `COCCOCCn1cnc2ccccc21`, the B-score result is “inactive”.
